Each structure is given as a SMILES string. Results filed as inconclusive are left out. Calls of active or inactive are those of the source. Unless noted, cut-off not given; nearly all actives show AC50 up to about 26 µM.

Test [1] is described as follows: reducers of polyQ inclusions in PC12 cells, cell-based, NGF-treated PC12, GFPQ80 (AID 1614).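 Further: lower means fewer inclusions and 0 means no inclusions at all.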 Particulars: PC12 NGF-treated GFP-polyQ80 inclusion reduction.
Test [2] deals with ATP-dependent translocase ABCB1 (Homo sapiens) (UniProt P08183). Kind of test: MDR1 (ABCB1) efflux transporter inhibition, cell-based (AID 377; in the data active means fluorescence slope change above about 50%). The following applies: MDR1-expressing cells, fluorescent substrate accumulation slope; stronger effect = higher value; concentration not given here.
ATP-dependent translocase ABCB1 (Homo sapiens), sequence (P08183 whole entry, looked up): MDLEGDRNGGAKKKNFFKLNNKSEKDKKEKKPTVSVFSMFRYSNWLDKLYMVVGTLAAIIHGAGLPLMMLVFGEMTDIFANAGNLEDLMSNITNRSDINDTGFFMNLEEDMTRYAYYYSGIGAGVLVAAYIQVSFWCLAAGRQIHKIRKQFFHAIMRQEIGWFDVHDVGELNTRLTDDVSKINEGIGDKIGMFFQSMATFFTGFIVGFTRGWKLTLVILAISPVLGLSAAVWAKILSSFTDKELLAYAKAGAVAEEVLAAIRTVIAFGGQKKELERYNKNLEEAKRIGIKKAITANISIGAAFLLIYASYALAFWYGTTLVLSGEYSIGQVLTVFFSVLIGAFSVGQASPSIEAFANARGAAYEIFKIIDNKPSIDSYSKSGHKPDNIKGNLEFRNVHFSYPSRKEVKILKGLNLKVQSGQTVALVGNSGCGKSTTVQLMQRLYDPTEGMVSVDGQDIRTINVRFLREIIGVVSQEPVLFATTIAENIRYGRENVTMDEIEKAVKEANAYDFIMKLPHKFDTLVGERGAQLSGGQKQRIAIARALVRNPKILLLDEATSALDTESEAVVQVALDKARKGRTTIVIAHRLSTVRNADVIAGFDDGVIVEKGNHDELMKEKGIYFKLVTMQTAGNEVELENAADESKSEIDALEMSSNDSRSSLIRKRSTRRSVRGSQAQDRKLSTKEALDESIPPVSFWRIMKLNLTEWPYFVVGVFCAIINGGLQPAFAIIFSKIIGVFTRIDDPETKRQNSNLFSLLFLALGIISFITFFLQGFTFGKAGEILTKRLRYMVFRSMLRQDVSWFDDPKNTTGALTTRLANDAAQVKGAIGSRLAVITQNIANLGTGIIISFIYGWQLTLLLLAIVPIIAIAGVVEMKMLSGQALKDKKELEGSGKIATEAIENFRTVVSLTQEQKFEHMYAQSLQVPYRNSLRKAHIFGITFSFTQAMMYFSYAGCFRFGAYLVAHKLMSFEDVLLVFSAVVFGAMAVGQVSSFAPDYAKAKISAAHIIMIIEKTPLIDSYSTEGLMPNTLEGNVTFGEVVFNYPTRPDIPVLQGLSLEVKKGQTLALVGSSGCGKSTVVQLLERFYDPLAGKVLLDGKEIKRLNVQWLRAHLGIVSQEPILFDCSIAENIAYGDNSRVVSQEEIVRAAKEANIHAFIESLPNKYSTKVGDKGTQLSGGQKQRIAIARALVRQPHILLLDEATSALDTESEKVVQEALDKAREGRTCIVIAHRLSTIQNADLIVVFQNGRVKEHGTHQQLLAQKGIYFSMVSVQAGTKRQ
The nature of test [3]: growth inhibition of DIPG glioma cells, dose response, cell-based, SU-DIPG-XVII, MIPE5.0, CellTiter-Glo, qHTS (AID 1347060). Particulars: SU-DIPG-XVII viability, CellTiter-Glo ATP luminescence. For orientation: In ATP-based viability assays light output follows the ATP content of the culture.
The nature of test [4]: growth inhibition of DIPG glioma cells, dose response, cell-based, SU-DIPG-XIII, MIPE5.0, CellTiter-Glo, qHTS (AID 1347064; cut-off not given, nearly all actives have AC50 up to about 23 µM). Particulars: SU-DIPG-XIII viability, CellTiter-Glo ATP luminescence.
Test [5] in a line: viability loss in pontine glioma line – cell-based, SU-DIPG-XXV, MIPE5.0, CellTiter-Glo, qHTS, dose response (AID 1347065).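 Further: cells exposed to compound for 48 hours before ATP readout.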 Particulars: CellTiter-Glo ATP luminescence.
Test [6] can be described thus: SU-DIPG-XXV glioma cell viability, MIPE5.0 library, qHTS (AID 1347068; cut-off not given, nearly all actives have IC50 up to about 30 µM). (In general: In qHTS, concentration-response curves come from the screen itself.)
Test [7] is described as follows: JHH-DIPG-1 glioma cell viability, MIPE5.0 library, CellTiter-Glo luminescence, qHTS (AID 1347067).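 Further: cells exposed to compound for 48 hours before readout.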 Particulars: JHH-DIPG-1 glioma viability, CellTiter-Glo ATP luminescence.
Test [8] is described as follows: LFS_MB_P medulloblastoma growth inhibition, cell-based, chromothripsis tumors, cisplatin or BGB combos (AID 1671449; in the data active means inhibition above about 80%;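 further: cells exposed for 96 hours; 0% = vehicle DMSO and 100% = killing by high DMSO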). Particulars: LFS_MB_P medulloblastoma cells.
Test [9] in a line: HDN33 neuroblastoma growth inhibition, cell-based, chromothripsis tumors, cisplatin or BGB combos (AID 1671450; in the data active means inhibition above about 80%;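 further: cells exposed to compound for four days; 0% = vehicle DMSO and 100% = cell killing by high DMSO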). The following applies: HDN33 neuroblastoma cells, stronger effect = higher value.
Test [10] can be described thus: ICB984 medulloblastoma cell growth inhibition, synergistic combos for chromothripsis tumors, cisplatin or BGB combos (AID 1671451; call rule not given here;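 further: cells exposed for 96 hours before readout; 0% = vehicle DMSO and 100% = killing by high DMSO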). The following applies: ICB984 medulloblastoma cells, drug combinations, stronger effect = higher value.
Test [11] in a line: LFS_MB_1R medulloblastoma cell growth inhibition, synergistic combos for chromothripsis tumors, cisplatin or BGB combos (AID 1671452; in the data active means inhibition above about 80%;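 further: cells exposed for 96 hours before readout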). The following applies: LFS_MB_1R medulloblastoma cells, stronger effect = higher value.
Test [12] in a line: HTB85 osteosarcoma cell growth inhibition, synergistic combos for chromothripsis tumors, BGB or cisplatin IC20 combos (AID 1671453; in the data active means inhibition above about 80%;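 further: cells exposed for 96 hours before readout; 0% = vehicle DMSO and 100% = high DMSO killing control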). Particulars: HTB85 osteosarcoma cells, drug combinations, stronger effect = higher value.
Test [13] is described as follows: MDA-MB-436 breast carcinoma cell growth inhibition, synergistic combos for chromothripsis tumors, BGB or cisplatin combos (AID 1671458; call rule not given here;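 further: cells exposed for 96 hours; 0% = vehicle DMSO and 100% = killing by high DMSO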). Particulars: MDA-MB-436 breast carcinoma growth inhibition, drug combinations, stronger effect = higher value.
Test [14] is described as follows: growth inhibition of BT084 medulloblastoma cells, cell-based, ICGC_MB145, cisplatin and BGB IC40 combos (AID 1671461; in the data active means inhibition above about 80%;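 further: cells exposed to drugs for 96 hours; 0% = vehicle DMSO and 100% = high DMSO full killing control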). The following applies: drug combinations, stronger effect = higher value.
A short description of test [15]: growth inhibition of RCMB18 medulloblastoma cells, cell-based, cisplatin and BGB IC40 combos (AID 1671462; in the data active means inhibition above about 80%;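 further: cells exposed to compound for four days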). The following applies: stronger effect = higher value.
A short description of test [16]: growth inhibition of CRL1545 osteosarcoma cells, cell-based, cisplatin and BGB IC20 combos (AID 1671464; in the data active means inhibition above about 80%;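 further: cells exposed to compound for 96 hours before readout; 0% = vehicle DMSO and 100% = high DMSO killing control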). The following applies: stronger effect = higher value.
Where [17] appears, read: measured here: combination with BGB IC40, at 0.05 µM.
The mark [18] stands for this setting: measured here: with BGB IC20 combination, at 0.5 µM.
The mark [19] stands for this setting: measured here: with cisplatin IC20 combination, at 0.5 µM.
[20] abbreviates: measured here: combination with cisplatin, at 0.5 µM.

Compound `CN(C)CCN(Cc1cccs1)c1ccccn1` yielded an inclusion score in [1] of 2.
As to `CCC(c1ccc(O)cc1)C(CC)c1ccc(O)cc1` (centres undefined), in [2], the fluorescence slope change is 18% (inactive). Also, the result in [3], in [4], in test [5] and in [6] was inactive.
What is called AC50 is the midpoint of the concentration-response curve, whichever way the signal moves. Regarding `COc1cc2c(cc1OC)[C@@H]1C(=O)c3ccc4c(c3O[C@@H]1CO2)C=CC(C)(C)O4`, in [7], the AC50 is 18.6 µM (active). Moreover, in [6], the compound was called inactive.
As for `Nc1ccc(S(=O)(=O)Nc2ncccn2)cc1`, the inclusion score in [1] was 2.
`CC1=C(/C=C/C(C)=C/C=C/C(C)=C/C=C/C=C(C)/C=C/C=C(C)/C=C/C2=C(C)CCCC2(C)C)C(C)(C)CCC1` returned an inclusion score in test [1] of 2.5. Besides, in test [6], the call was inactive.
Turning to `O=C(/C=C/C=C/c1ccc2c(c1)OCO2)N1CCCCC1`, the fluorescence slope change in test [2] was 92.2% (active). For the same compound, in [1], the inclusion score was found to be 2. The compound was called inactive in [3], in test [4], in [5], in test [7] and in test [6].
Usually inhibition stands for the change of the read-out against control, counted positive when it falls. `CCn1nc(C(=O)O)c(=O)c2cc3c(cc21)OCO3`: the fluorescence slope change in test [2] is 14.5% (inactive). In [1], the inclusion score is 2. Moreover, the inhibition in test [8] (at 0.5 µM, stronger effect = higher value) was -4.36% (inactive); in test [8] (measured here: combination with BGB IC20, at 0.005 µM), -22%; in test [8] (measured here: combination with BGB IC40, at 0.005 µM), -16.5%; in test [8] (setting [17]), -12.9%; in test [8] (measured here: combination with cisplatin, at 0.5 µM, stronger effect = higher value) it was -13.6%; in test [8] (measured here: combination with cisplatin, at 5 µM, stronger effect = higher value), -41.5%. In addition, the inhibition is -23.8% in test [9] (BGB combo, at 5 µM); -7.41% (inactive) in test [9] (at 0.5 µM); -10.5% in [9] (cisplatin combo, at 5 µM); -15.2% in test [9] (setting [18]); -1.32% in test [9] (setting [19]); -41.5% in [9] (single agent, at 5 µM). The inhibition in test [10] (BGB IC20 combo, at 0.005 µM) is -15.8%; in test [10] (BGB IC40 combo, at 0.005 µM), -16.7%; in test [10] (BGB IC40 combo, at 0.05 µM) it was -9.96%; in [10] (at 0.5 µM), -5.52% (inactive); in [10] (cisplatin combo, at 0.05 µM), -9.96%; in [10] (cisplatin combo, at 0.5 µM), -1.52%. The inhibition in test [10] (cisplatin combo, at 5 µM) was -43.4%; in test [10] (measured here: 5 uM single agent, at 5 µM), -20.7%; in [11] (at 0.5 µM) it was -36.2% (inactive); in test [11] (setting [17]), -30.8%; in [11] (setting [20]) it was -40.5%; in test [11] (measured here: combination with cisplatin, at 5 µM), 15.7%. Also, the inhibition in [12] (at 0.5 µM) is -28.8% (inactive); in test [12] (measured here: with BGB IC20, at 0.5 µM), -63%; in [12] (measured here: with BGB IC20, at 5 µM), 5.32%; in [12] (measured here: with cisplatin IC20, at 0.5 µM), -29.8%; in test [12] (measured here: with cisplatin IC20, at 5 µM) it was -12.6%; in test [12] (single agent, at 5 µM), -6.73%. Also, the inhibition was -10.8% (inactive) in test [13] (at 0.5 µM); -3.35% in test [13] (measured here: BGB combination, at 0.5 µM); -16.6% in test [13] (measured here: BGB combination, at 5 µM); -23.3% in [13] (measured here: cisplatin combination, at 0.5 µM); -13.2% in test [13] (measured here: cisplatin combination, at 5 µM); -21.7% (inactive) in test [14] (at 0.5 µM). The inhibition in test [14] (cisplatin combination, at 0.5 µM) was -15.5%; in test [14] (cisplatin combination, at 5 µM) it was -34.6%; in [14] (measured here: BGB IC40 combination 0.05 uM, at 0.05 µM) it was -12.7%; in test [14] (single agent, at 5 µM), -10.2%; in test [15] (at 0.5 µM) it was -22.9% (inactive); in test [15] (cisplatin combo, at 5 µM) it was -5.51%. Besides, the inhibition in test [15] (measured here: BGB IC40 combination, at 0.05 µM) is -14.3%; in [15] (setting [20]), -7.95%; in test [15] (single agent, at 5 µM), -10.2%; in test [16] (at 0.5 µM) it was -33.4% (inactive); in test [16] (setting [18]), -23%; in test [16] (setting [19]) it was -38.6%. Besides, the inhibition in test [16] (single agent, at 0.05 µM) is 5.27%; in test [16] (single agent, at 5 µM), 10.4%.
In the case of `CCCc1nn(C)c2c(=O)[nH]c(-c3cc(S(=O)(=O)N4CCN(C)CC4)ccc3OCC)nc12`, the result in [3], in test [4], in [7] and in test [6] was inactive.

Values taken from PubChem BioAssay.
